# Rows were chosen to be rich in hits. Some 19% of all compounds tested hit in one or more screens of this group.
# DT40 TDP1 no CPT: qHTS for Inhibitors of human tyrosyl-DNA phosphodiesterase 1 (TDP1): qHTS in cells in absence of CPT; 420,000 compounds, 15% hits; Potency, µM (highest dose often 46.2 µM), for the others: at the top dose activity change, negative = growth inhibition, usual class: inhibitors; DT40 Tdp1-/- hTDP1 cells, no CPT, ATP luminescence, 48 h; further: nearly all actives have a fitted effect of over 55% in size
#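 Compound effects on proliferation are scored in DT40 Tdp1-/-;hTDP1 cells in the absence of CPT. ATP levels (CellTiter-Glo luminescence) are recorded after a ≥48 hr, 37 °C incubation.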
# DT40 TDP1 CPT: qHTS for Inhibitors of human tyrosyl-DNA phosphodiesterase 1 (TDP1): qHTS in cells in presence of CPT; 420,000 compounds, 12% hits; chicken DT40 Tdp1-/-;hTDP1 cells + 20 nM CPT, ATP luminescence, 48 h; Potency, µM (titrated, usually from 46.2 µM), without a hit: top-dose activity change, negative = growth inhibition, hits mostly inhibitors; further: nearly all actives have a fitted effect of over 55% in size
#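 Chicken DT40 Tdp1-/- cells complemented with human TDP1, 400 cells/well, exposed to compounds plus 20 nM camptothecin for at least 48 h at 37 C; viability read as ATP content by CellTiter-Glo luminescence.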
# TDP1 inh: qHTS Assay for Inhibitors of Tyrosyl-DNA Phosphodiesterase (TDP1) | Tyrosyl-DNA phosphodiesterase 1 (Homo sapiens), Q9NUW8 | recombinant TDP1, AlphaScreen DNA substrate cleavage | Potency, µM (series often up to 130 µM), for the others: at the highest dose activity change, negative = inhibition, hits mostly inhibitors | 350,000 compounds, 0.28% hits; further: nearly all actives have a fitted effect of over 40% in size
#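 Here, a 5' biotin and 3' phosphotyrosine-FITC DNA oligonucleotide reports Tdp1 activity: intact substrate bridges AlphaScreen beads, while cleavage leaves a 3' phosphate and drops signal. All incubations at room temperature.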
# VP16 counter: VP16 counterscreen qHTS for inhibitors of ROR gamma transcriptional activity. Drosophila S2 Gal4-VP16 UAS-luciferase, luminescence, 20 h. Potency, µM (doses to about 53.6 µM), without a hit: top-dose activity, negative = inhibition, hits mostly inhibitors. AID 2546, 2010. 310,000 compounds, 3.5% hits;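 further: Gal4-VP16 expression switched on by copper sulfate through the metallothionein promoter; nearly all actives have a fitted effect of over 50% in size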
# RORgamma inh: qHTS for inhibitors of ROR gamma transcriptional activity | Nuclear receptor ROR-gamma (Mus musculus), P51450 | Drosophila S2 Gal4-RORgamma UAS-luciferase reporter, 20 h | Potency, µM (top dose mostly 53.6 µM), without a hit: top-dose activity change, negative = inhibition, usual class: inhibitors | 310,000 compounds, 5.4% hits | AID 2551, 2010; further: nearly all actives have a fitted effect of over 60% in size
# Target sequence (P51450 whole entry, looked up, the tested form may be a part): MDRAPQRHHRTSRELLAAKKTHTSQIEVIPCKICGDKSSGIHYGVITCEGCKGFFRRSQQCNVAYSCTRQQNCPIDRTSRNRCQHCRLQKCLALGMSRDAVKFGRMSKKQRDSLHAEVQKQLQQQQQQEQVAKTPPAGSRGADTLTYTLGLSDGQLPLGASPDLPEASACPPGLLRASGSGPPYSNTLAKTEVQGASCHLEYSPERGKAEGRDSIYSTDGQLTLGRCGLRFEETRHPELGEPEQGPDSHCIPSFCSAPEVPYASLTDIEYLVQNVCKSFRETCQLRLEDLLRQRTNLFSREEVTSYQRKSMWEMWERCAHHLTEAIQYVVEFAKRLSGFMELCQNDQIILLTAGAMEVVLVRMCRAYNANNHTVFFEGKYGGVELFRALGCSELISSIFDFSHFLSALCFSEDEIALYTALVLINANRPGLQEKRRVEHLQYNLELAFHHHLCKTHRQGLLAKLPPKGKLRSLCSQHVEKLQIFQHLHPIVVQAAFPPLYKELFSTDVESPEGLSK
#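 Stable Schneider cell line, Gal4 DNA-binding domain fused to ROR gamma, UAS-luciferase. Cmpd 1 hr RT → CuSO4 700 uM final → 20 hr RT → luciferase reagent 10 min → luminescence.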
# Starred values were filed as active, the others as inactive; ? = inconclusive; nt = no result given; [ ] = dose if it differs, or a comment. The call rests on the fitted dose curve; in most records, active means well fitted curve in the direction sought with a large enough effect; inconclusive means small, poorly fitted or top-dose-only effect, or another doubt; inactive means no such curve, though single readings can be large; an effect the other way counts as inactive or inconclusive. On the % scale 0 is the no-effect control and ±100 the full control effect; potency means the concentration at half of the fitted maximal effect.
SMILES,DT40 TDP1 no CPT,DT40 TDP1 CPT,TDP1 inh,VP16 counter,RORgamma inh
Cc1ccc(NC(=O)Cn2c(=O)n(CCC(=O)NCc3ccc4c(c3)OCO4)c(=O)c3sccc32)c(C)c1,5%,26%,2%,nt,nt
C=CCNc1nc(N2CCCCC2)c(C#N)c2c1CN(Cc1ccccc1)CC2,23µM*,23µM*,7%,4%,?
CCOC(=O)c1ccc(NC(=O)CSC2=NC(=O)C(CC)C(=O)N2)cc1 (stereo not given),?,7%,0%,4%,-7%
CCN(CC)S(=O)(=O)c1cccc(-c2n[nH]c(=S)n2CC(C)C)c1,?,-16%,3%,3%,8.9µM*
O=C1[C@H]2[C@@H](/C=C/c3ccccc3)N3C(=O)CN(CC4CC4)C(=O)[C@@]3(Cc3ccccc3)[C@H]2C(=O)N1c1ccccc1,-19%,-11%,nt,5%,7%
CC(C)C(=O)N1CCN(c2ccc([N+](=O)[O-])cc2Cl)CC1,?,?,0%,-2%,?
CCCc1ccc(Oc2cc(N3CCOCC3)nc(-c3ccccc3)n2)cc1,?,29µM*,nt,nt,nt
CCc1ccc(OCCCCN(C)Cc2ccccc2)cc1,29µM*,?,nt,-6%,4%[1.91 µM]
Cc1ccc(NC(=O)C[n+]2cc(-c3ccccc3)n3c2CCC3)c(C)c1,?,-21%,5%,-4%,-4%
COc1ccc(S(=O)(=O)n2cnc3ccccc32)cc1OC,-1%,0%,nt,-5%,29%[1.91 µM]
c1ccc(-c2cc3c(N4CCN(c5ccccc5)CC4)ncnc3s2)cc1,18µM*,?,5%,0%,-10%
C[C@H](CO)N1C[C@H](C)[C@@H](CN(C)S(=O)(=O)c2ccccc2F)Oc2ncc(C#Cc3cccnc3)cc2C1=O,15µM*,?,nt,nt,nt
COc1ccccc1OCCN(C#N)c1nc(N(C)C)nc(N(C)C)n1,?,21µM*,0%,5%,2%
CCc1nnc(NC(=O)CSc2nc3c([nH]c4ccccc43)c(=O)n2-c2ccc(C)cc2)s1,-20%,-22%,-2%,nt,nt
COc1cc(NC(=O)COc2ccc(F)cc2)nc(OC)n1,-11%,1%,-2%,6%,-1%
Clc1ccc(COn2c(-c3ccc(Cl)cc3)nc3ccccc32)cc1,?,?,0%,21%,11µM*
CCCN(CCC)CCNC(=O)c1cc2c(=O)n(CC)c3ccccc3c2s1,?,-22%,nt,7%,6%
Cn1c(SCC(=O)NCC2CCCO2)ncc(C(=O)Nc2ccccc2)c1=O (stereo not given),23µM*,26µM*,nt,nt,nt
O=C1CC(c2cc(Br)ccc2F)c2cc3c(cc2N1)CCC3 (stereo not given),2.6µM*,2.9µM*,-4%,-14%,-11%
CCc1nc2c(OCc3ccc(C#N)cc3)cccn2c1N(C)C(=O)c1ccc(C)cc1,18µM*,18µM*,nt,nt,nt
COc1ccc2ccccc2c1/C=N\NC(=O)c1ccc(C)s1,?,?,4%,13%,-31%
CSc1ccc(C#N)cc1NC(=O)c1ccccc1C,-29%,-11%,3%,-5%,-11%
N#Cc1ccc(C(=O)NCC(c2ccco2)N2CCCC2)cc1 (stereo not given),-6%,-6%,5%,-2%,-11%
Cc1ccccc1CNC(=O)c1ccccc1NC(=O)c1nsc2ccccc12,?,?,0%,nt,nt
COCC(=O)N(CCc1ccc(OC)cc1)Cc1nc2ccccc2c(=O)[nH]1,3.3µM*,?,7%,7.1µM*,5µM*
O=C(COCc1cc(-c2cccs2)on1)N1CCN(c2cccc(Cl)c2)CC1,12µM*,23µM*,5%,nt,nt
